Test results as given in PubChem BioAssay (EPA / NIEHS).
“And” between values parts separate entries of the source, which are not always exact repeats. Identical values can stand only once. Results filed as inconclusive are left out. A structure can be active in one record and inactive in another. The source made the active and inactive calls. The calls were made as follows, unless noted: active = hit-call score of the fitted dose curve at least 0.9, where 1 is the maximum; inactive = score below 0.9.

Tests used:
[1] = CCTE_Shafer_MEA_dev_firing_rate_mean: CCTE's Neural Network Formation Assay for Mean Firing Rate, Shafer Lab (AID 2284031);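 also: AUC of well mean spike rate recorded on DIV 5 7 9 and 12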;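 as to AC50: curve fitted for loss of firing so AC50 reflects decreased mean firing rate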
Outline: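 Rat primary cortical neurons were seeded on multielectrode arrays and treated from plating through day 12, with redosing at each feed. Spontaneous spiking was recorded four times; mean firing rate AUC was fitted downward against DMSO.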

[2] = CCTE_Shafer_MEA_dev_per_burst_spike_percent: CCTE's Neural Network Formation Assay for Percent of Spikes in a Burst, Shafer Lab (AID 2284032);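 as to AC50: fitted as a decrease in burst spike percentage below DMSO baseline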
Outline: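 Rat primary cortical neurons on 16-electrode MEA wells, dosed from plating day 0 for 12 days with renewal on DIV 5 and 9; spikes-in-bursts percentage averaged over bursting electrodes, collapsed as AUC across days 5, 7, 9, 12; loss direction versus DMSO.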

[3] = target: Estrogen receptor (Homo sapiens) (UniProt P03372); assay: CCTE_Deisenroth_AIME_384WELL_LUC_Inactive: CCTE's 384-well Estrogen Receptor Transactivation Assay without AIME metabolic competence (ERTA luciferase; metabolism negative), Deisenroth Lab (AID 2284038; active = hit-call score of the fitted dose curve at least 0.9, where 1 is the maximum;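 also: hits raise estrogen receptor luciferase signal so potencies reflect agonists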)
Outline: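 Metabolism-negative mode: chemicals (10-point, 0.002–200 uM) held 2 h with alginate-water microspheres, then conditioned medium applied to VM7Luc4E2 cells for 24 h. Luciferase induction referenced to 17beta-estradiol.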

[4] = CCTE_Deisenroth_AIME_384WELL_CTox_Inactive: Cytotoxicity Assessment (CTOX) in CCTE's 384-well Estrogen Receptor Transactivation Assay without AIME metabolic competence (metabolism negative), Deisenroth Lab (AID 2284039; active = hit-call score of the fitted dose curve at least 0.9, where 1 is the maximum;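 also: cell viability via live-cell protease substrate cleaved to fluorescent probe; cells exposed 24 h to medium preincubated 2 h with alginate-water beads without S9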)
Outline: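 VM7Luc4E2 cells, metabolism-negative arm: test chemicals (0.002–200 uM, 10 points) pre-incubated 2 h with alginate-water microspheres, then medium transferred to cells for 24 h. Viability read as protease-substrate cleavage to fluorescent probe; loss-of-signal, bidirectional fitting.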

[5] = CCTE_Shafer_MEA_acute_burst_number: CCTE's Neural Acute Assay for Single-Electrode Bursts, Shafer Lab (AID 2284013)
Outline: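 Rat cortical cultures, DIV 13/15; 40 min baseline, then 40 min with compound 0.03-40 uM, 37 C. Spikes: 300-5000 Hz band-pass, threshold 8x rms noise. Readout = % change in single-electrode bursts vs baseline, loss-of-signal fit.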

[6] = CCTE_Shafer_MEA_acute_burst_duration_mean: CCTE's Neural Acute Assay for Mean Burst Duration, Shafer Lab (AID 2284014);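 also: hits are decreases in mean burst duration relative to DMSO controls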
Outline: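 Primary rat cortical neurons on 16-electrode MEA wells, treated on DIV 13 or 15 with compound (0.03-40 uM; ≥3 wells each). 40-min baseline and 40-min exposure recordings at 37 C; percent change in mean burst duration per well versus DMSO.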

[7] = CCTE_Shafer_MEA_acute_per_burst_spike_number_mean: CCTE's Neural Acute Assay for Average Number of Spikes Per Burst, Shafer Lab (AID 2284015);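 also: hits are decreases in mean spikes per burst versus baseline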
Outline: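 Rat primary cortical neurons on 48-well MEAs (DIV 13 or 15) were treated with 0.03-40 uM compound at 37 C. Mean spikes per burst over 40 min were recorded before and after exposure and expressed as percent change from baseline, relative to DMSO.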

[8] = CCTE_Shafer_MEA_acute_interburst_interval_mean: CCTE's Neural Acute Assay for Mean Interburst Interval, Shafer Lab (AID 2284016);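 also: percent change of mean interburst interval versus each well's own pre-dose baseline; curves fitted for decrease in interburst interval relative to DMSO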
Outline: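 Rat primary cortical neurons on 48-well MEAs at DIV 13 or 15 were exposed acutely to 0.03-40 uM. Spikes detected at 8x rms noise, 37 C. Mean interburst interval from 40 min recordings expressed as percent change from 40 min pre-treatment baseline.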

[9] = CCTE_Shafer_MEA_acute_burst_percentage_mean: CCTE's Neural Acute Assay for Percentage of Spikes in a Burst, Shafer Lab (AID 2284017);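 as to AC50: curve fitted for loss of signal so potency reflects decreased burst percentage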
Outline: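 Primary rat cortical neurons on 48-well MEA plates, treated on DIV 13 or 15 at 0.03-40 uM. Spikes detected at 8x rms noise at 37C; percent change from 40-min baseline to 40-min post-dose recording, fitted versus DMSO.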

[10] = CCTE_Shafer_MEA_acute_burst_percentage_std: CCTE's Neural Acute Assay for Standard Deviation of Burst Percentage, Shafer Lab (AID 2284018);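 also: fitted in the negative direction so actives lower burst percentage SD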
Outline: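 Primary rat cortical neurons on 16-electrode MEA wells were recorded 40 min at baseline (DIV 13 or 15), then 40 min after compound (0.03-40 uM), at 37 C. Well value is SD across electrodes of spikes-in-bursts/total spikes; endpoint is percent change, DMSO-referenced.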

[11] = CCTE_Shafer_MEA_acute_per_network_burst_spike_number_std: CCTE's Neural Acute Assay for Standard Deviation of Number of Spikes in a Network Burst, Shafer Lab (AID 2284020);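 also: fitted for decrease in spike-number SD versus DMSO so actives lower it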
Outline: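 Primary rat cortical neurons on 48-well MEAs (16 electrodes/well) recorded at DIV 13 or 15: 40-min baseline, then 40 min with compound (0.03-40 uM), 37 C. Value is percent change in SD of spikes per network burst, relative to DMSO.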

[12] = CCTE_Shafer_MEA_acute_per_network_burst_electrodes_number_mean: CCTE's Neural Acute Assay for Mean Number of Electrodes in a Network Burst, Shafer Lab (AID 2284021);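 also: curves fitted for decreases only so hits reduce electrodes per burst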
Outline: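 Readout: % change in mean electrodes active per network burst, post- vs pre-treatment, each well. Spikes detected at 8x rms noise after 300-5000 Hz band-pass; rat cortical cultures, DIV 13/15, compounds 0.03-40 uM, DMSO baseline.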

[13] = CCTE_Shafer_MEA_acute_network_burst_percentage: CCTE's Neural Acute Assay for Percentage of Network Bursts, Shafer Lab (AID 2284022);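 also: curves fitted for loss so actives lower network burst percentage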
Outline: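 Rat cortical cultures, DIV 13/15; 20 min equilibration, 40 min baseline, compound 0.03-40 uM, 40 min recording, 37 C. Spikes: 300-5000 Hz band-pass, threshold 8x rms noise. Readout: % change in network-burst spike fraction; loss direction vs DMSO.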

[14] = CCTE_Shafer_MEA_acute_cross_correlation_area: CCTE's Neural Acute Assay for Area of Cross Correlation, Shafer Lab (AID 2284024);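 also: area under pooled inter-electrode spike cross-correlation near zero lag as percent change from own baseline; curves fitted for loss of cross-correlation area so actives lower synchrony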
Outline: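 Rat cortical cultures, DIV 13/15, MEA; spikes detected at 8x rms noise (300-5000 Hz band-pass). Compound 0.03-40 uM, ≥3 wells each. Readout: % change in pooled inter-electrode cross-correlation area vs own baseline; DMSO negative control.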

[15] = CCTE_Shafer_MEA_acute_cross_correlation_HWHM: CCTE's Neural Acute Assay for Cross Correlation at Half Width at Half Maximum, Shafer Lab (AID 2284026);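 also: percent change per well from pre-dose baseline in spike cross-correlogram half width; hits are a decrease in cross-correlogram half width relative to DMSO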
Outline: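 Read-out: half width at half maximum of action-potential cross-correlogram, percent change versus pre-treatment baseline, fitted in loss direction against DMSO. Rat cortical cultures, DIV 13 or 15, dosed 0.03-40 uM, 40-min recordings at 37 C.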

[16] = CCTE_Shafer_MEA_acute_synchrony_index: CCTE's Neural Acute Assay for Synchrony, Shafer Lab (AID 2284027);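 also: fitted for loss of signal so actives lower synchrony relative to DMSO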
Outline: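 Readout is percent change in the unitless network synchrony index (0 low, 1 high) between a 40-min baseline and a 40-min recording in compound. Cultures were primary rat cortical neurons on MEAs, treated at 0.03-40 uM on DIV 13 or 15.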

[17] = CCTE_Harrill_HTTr_CellCount_MCF7: CCTE's Cell Proliferation Assessment for the High-Throughput Transcriptomics (HTTr) Platform, Harrill Lab (AID 2284012; active = hit-call score of the fitted dose curve at least 0.9, where 1 is the maximum;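 also: count of Hoechst-stained nuclei per well by high-content imaging in MCF-7 cells; cells exposed to compound for six hours; intended direction is loss of nuclei count meaning fewer cells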)
Outline: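 Chemicals in eight-point dilution series are added to MCF-7 cells for six hours, nuclei are stained with Hoechst and imaged, and per-well nuclei counts are fitted in both directions relative to DMSO controls.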

[18] = CCTE_Deisenroth_AIME_384WELL_CTox_Active: Cytotoxicity Assessment (CTOX) in CCTE's 384-well Estrogen Receptor Transactivation Assay with AIME metabolic competence (metabolism positive), Deisenroth Lab (AID 2284037; active = hit-call score of the fitted dose curve at least 0.9, where 1 is the maximum;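 also: chemicals first conditioned 2 h by alginate-bound induced rat liver S9 before cells; activity means signal loss indicating cell death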)
Outline: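 VM7Luc4E2 breast cells received medium pre-incubated 2 h with chemical over alginate microspheres holding induced male Sprague Dawley rat liver S9; viability read 24 h later by protease-substrate fluorescence. Loss of signal, bidirectional fit, 0.002–200 uM.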

Measured: AC50

Estrogen receptor (Homo sapiens), sequence (P03372 whole entry, looked up): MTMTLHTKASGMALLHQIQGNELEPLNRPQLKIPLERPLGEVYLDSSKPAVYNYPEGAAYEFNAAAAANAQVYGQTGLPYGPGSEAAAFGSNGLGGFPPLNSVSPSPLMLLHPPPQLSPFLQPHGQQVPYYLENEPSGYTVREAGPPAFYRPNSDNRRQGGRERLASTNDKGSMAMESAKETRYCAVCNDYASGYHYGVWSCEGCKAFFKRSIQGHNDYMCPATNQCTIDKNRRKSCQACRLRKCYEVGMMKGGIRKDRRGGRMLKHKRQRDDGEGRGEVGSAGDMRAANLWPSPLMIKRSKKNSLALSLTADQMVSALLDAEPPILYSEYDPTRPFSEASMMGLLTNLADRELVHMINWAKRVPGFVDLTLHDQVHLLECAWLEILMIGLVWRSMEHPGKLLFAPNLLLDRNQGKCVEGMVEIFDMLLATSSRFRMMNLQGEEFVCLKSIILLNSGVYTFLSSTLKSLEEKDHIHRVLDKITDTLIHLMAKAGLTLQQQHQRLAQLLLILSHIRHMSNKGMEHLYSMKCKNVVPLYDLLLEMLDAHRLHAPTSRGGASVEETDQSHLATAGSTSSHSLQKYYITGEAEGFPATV

CNC(=O)Oc1cccc2c1OC(C)(C)C2
active: [2] 15.5 µM | [3] 53.8 µM
inactive: [1] | [2] | [4]

CC(C)(OOC(C)(C)c1ccccc1)c1ccccc1
not listed: [1] | [2] | [3] | [4] | [17] | [18]
inactive: all other assays above

Clc1ccc(C(c2ccc(Cl)cc2)C(Cl)(Cl)Cl)cc1
active: [9] 11.4 µM | [10] 5.34 µM | [12] 4.35 µM | [13] 4.24 µM | [16] 10.6 µM | [1] 7.7 µM and 10.1 µM | [2] 3.45 µM and 6.66 µM | [4] 160 µM
not listed: [3]
inactive: all other assays above

CCC[CH2][Sn]([Cl])([CH2]CCC)[CH2]CCC
inactive: [6] | [8] | [10] | [11] | [12] | [13] | [15]
active: [17] 17.2 µM | [5] 40 nM and 66.5 nM | [6] 0.347 µM | [7] 198 nM and 150 nM | [8] 0.382 µM | [9] 221 nM and 330 nM | [10] 7.27 µM | [11] 0.239 µM | [12] 0.992 µM | [13] 0.243 µM | [14] 16.8 nM and 54 nM | [15] 0.463 µM | [16] 237 nM and 322 nM | [1] 0.00892 µM | [2] 0.0758 µM

CC(C)(C)OOC(C)(C)CCC(C)(C)OOC(C)(C)C
inactive: [17]

Brc1ccc(Oc2ccccc2)cc1
inactive: [17]

CN(C)c1ccc(C(=O)c2ccc(N(C)C)cc2)cc1
inactive: [17]

COc1cc(C=O)cc2c1[C@H](COC(N)=O)[C@]1(OC(C)=O)ON2C[C@H]2[C@@H]1N2C(C)=O
inactive: [17]

O=C1CCCO1
inactive: [17] | [18]

CCOC(=O)[C@]1(c2ccccc2)Oc2ccccc2[C@@H]1N
inactive: [18] | [4]

CCC(C)c1ccc(O)cc1 (stereo not given)
active: [7] 32 µM | [8] 30 µM | [9] 29.6 µM | [11] 30 µM | [13] 33.9 µM | [15] 30.5 µM | [16] 30.5 µM
inactive: [5] | [6] | [10] | [12] | [14]

N#CC(Br)Br
not listed: [1] | [2] | [3] | [4] | [18]
inactive: all other assays above

Nc1ccc(N=Nc2ccccc2)cc1
inactive: [17]

CCOc1cccc(C2(N3CCN(c4ccccc4)CC3)CCC(C)CC2)c1 (stereo not given)
inactive: [17] | [18] | [3] | [4]

COP(=S)(OC)SCN1C(=O)c2ccccc2C1=O
inactive: [17] | [1]
active: [1] 83.2 µM | [2] 32.8 µM and 51.5 µM

O=P(OCCCl)(OCCCl)OCCCl
not listed: [3] | [4] | [18]
inactive: all other assays above

ClC1=C(Cl)[C@]2(Cl)[C@H]3[C@H]([C@@H]4C=C[C@H]3C4)[C@@]1(Cl)C2(Cl)Cl
active: [1] 3.92 µM | [2] 5.76 µM
not listed: [3] | [4] | [18]
inactive: all other assays above

CS(=O)(=O)NC(=O)c1cc(Oc2ccc(C(F)(F)F)cc2Cl)ccc1[N+](=O)[O-]
inactive: [17]

O=Cc1ccco1
not listed: [1] | [2] | [3] | [4] | [5] | [17] | [18]
inactive: all other assays above
